Measurements from PubChem BioAssay (EPA / NIEHS).
Calls of active or inactive are those of the source. Rule for the calls: active = hit-call score of the fitted dose curve at least 0.9, where 1 is the maximum; inactive = score below 0.9.

Columns and labels:
Conditions in all cases: mRNA level, 48 h; actives raise or lower the signal
[1] = read-out: Bcl-2 (BAX) gene, BAX (gene 581); test: LTEA_HepaRG_BAX: Life Technologies and Expression Analysis (LTEA) Assay for Bcl-2 (BAX) gene using HepaRG (AID 2283470)
How it was run: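 Cells were thawed, plated for 48 h, moved to serum-free induction medium and dosed for 48 h (highest concentration 100 uM, half-log steps, 0.5% DMSO). Total RNA was then analysed for BAX expression by qRT-PCR.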

[2] = read-out: adenosine kinase (ADK) gene, ADK (gene 132); test: LTEA_HepaRG_ADK: Life Technologies and Expression Analysis (LTEA) Assay for adenosine kinase (ADK) gene using HepaRG (AID 2283471)
How it was run: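 Following 48 h exposure of HepaRG cells in 0.5% DMSO (top concentration 100 uM, duplicate wells), ADK mRNA induction or suppression was measured by qRT-PCR, normalised to ACTB/GAPDH/POLR2A, and fitted bidirectionally relative to vehicle.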

[3] = read-out: Alpha-fetoprotein (AFP) gene, AFP (gene 174); test: LTEA_HepaRG_AFP: Life Technologies and Expression Analysis (LTEA) Assay for Alpha-fetoprotein (AFP) gene using HepaRG (AID 2283472)
How it was run: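 Chemicals were tested on differentiated HepaRG cells for 48 hours at eight concentrations up to 100 uM, with 0.5% DMSO as vehicle. AFP expression was then quantified by qRT-PCR and analyzed for gain or loss relative to DMSO.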

[4] = read-out: BCL2L11 (gene 10018); test: LTEA_HepaRG_BCL2L11: Life Technologies and Expression Analysis (LTEA) Assay for Bcl-2 (BCL2L11) gene using HepaRG (AID 2283473)
How it was run: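 Differentiated human HepaRG cells in serum-free induction medium were exposed in duplicate for 48 h to eight concentrations (top 100 uM, half-log steps, 0.5% DMSO). BCL2L11 mRNA was quantified by TaqMan qRT-PCR, normalized to ACTB/GAPDH/POLR2A, bidirectional fit versus DMSO.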

[5] = read-out: Apolipoprotein A-V (APOA5) gene, APOA5 (gene 116519); test: LTEA_HepaRG_APOA5: Life Technologies and Expression Analysis (LTEA) Assay for Apolipoprotein A-V (APOA5) gene using HepaRG (AID 2283474)
How it was run: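 Differentiated human HepaRG cells were exposed in duplicate for 48 h to eight half-log concentrations from 100 uM in 0.5% DMSO. APOA5 mRNA was quantified by TaqMan qRT-PCR, normalized to ACTB, GAPDH and POLR2A, and fitted bidirectionally against DMSO.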

[6] = read-out: Bcl-2 (BID) gene, BID (gene 637); test: LTEA_HepaRG_BID: Life Technologies and Expression Analysis (LTEA) Assay for Bcl-2 (BID) gene using HepaRG (AID 2283476)
How it was run: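 Cells are plated, cultured 48 h, switched to serum-free induction medium, then dosed 48 h (100 uM top, half-log steps, 0.5% DMSO). RNA is isolated and BID expression read by qRT-PCR.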

[7] = read-out: Caspase-3 (Homo sapiens) (UniProt P42574); test: LTEA_HepaRG_CASP3: Life Technologies and Expression Analysis (LTEA) Assay for cysteine-aspartic acid protease (CASP3) using HepaRG (AID 2283477)
How it was run: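 Differentiated human HepaRG cells in serum-free induction medium were exposed 48 h to 8-point half-log concentrations from 100 uM (0.5% DMSO vehicle). CASP3 mRNA was measured by qRT-PCR, normalised to ACTB, GAPDH and POLR2A, with bidirectional fitting against DMSO.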

[8] = read-out: Cytochrome P450 (CYP24A1), CYP24A1 (gene 1591); test: LTEA_HepaRG_CYP24A1: Life Technologies and Expression Analysis (LTEA) Assay for Cytochrome P450 (CYP24A1) using HepaRG (AID 2283478)
How it was run: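 Differentiated HepaRG cells, pre-cultured 48 h, were exposed in duplicate for 48 h in serum-free induction medium to 8 half-log concentrations (top 100 uM, 0.5% DMSO). CYP24A1 mRNA was quantified by TaqMan qRT-PCR, normalized to ACTB/GAPDH/POLR2A, fitted bidirectionally versus DMSO.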

[9] = read-out: Cytochrome P450 (CYP1A2), CYP1A2 (gene 1544); test: LTEA_HepaRG_CYP1A2: Life Technologies and Expression Analysis (LTEA) Assay for Cytochrome P450 (CYP1A2) using HepaRG (AID 2283479)
How it was run: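 Differentiated human HepaRG cells in serum-free induction medium were exposed in duplicate for 48 h to 8-point half-log concentrations up to 100 uM in 0.5% DMSO. CYP1A2 mRNA measured by qRT-PCR, normalized to ACTB, GAPDH, POLR2A; bidirectional fit vs DMSO.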

[10] = read-out: cysteine-aspartic acid protease (CASP8), CASP8 (gene 841); test: LTEA_HepaRG_CASP8: Life Technologies and Expression Analysis (LTEA) Assay for cysteine-aspartic acid protease (CASP8) using HepaRG (AID 2283480)
How it was run: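 Concentration-response in duplicate up to 100 uM (half-log steps, 0.5% DMSO) on differentiated HepaRG cultures for 48 h. Expression change of CASP8 mRNA is determined by TaqMan qRT-PCR with housekeeping-gene normalization.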

[11] = read-out: Cytochrome P450 (CYP2B6), CYP2B6 (gene 1555); test: LTEA_HepaRG_CYP2B6: Life Technologies and Expression Analysis (LTEA) Assay for Cytochrome P450 (CYP2B6) using HepaRG (AID 2283481)
How it was run: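 Differentiated HepaRG cells, serum-free induction medium, exposed 48 h in duplicate to 8-point half-log concentrations from 100 uM in 0.5% DMSO. CYP2B6 mRNA by qRT-PCR, normalized to ACTB, GAPDH, POLR2A; bidirectional fit versus DMSO.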

[12] = read-out: Cytochrome P450 2C19 (Homo sapiens) (UniProt P33261); test: LTEA_HepaRG_CYP2C19: Life Technologies and Expression Analysis (LTEA) Assay for CYP2C19 using HepaRG (AID 2283482)
How it was run: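 Differentiated human HepaRG cells were exposed for 48 h in serum-free induction medium to 8 concentrations (top 100 uM, half-log steps, 0.5% DMSO). CYP2C19 mRNA was measured by qRT-PCR, normalized to ACTB/GAPDH/POLR2A, and fitted bidirectionally against DMSO.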

[13] = read-out: CYP2C8 (gene 1558); test: LTEA_HepaRG_CYP2C8: Life Technologies and Expression Analysis (LTEA) Assay for CYP2C8 using HepaRG (AID 2283483)
How it was run: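 This is a transcriptional endpoint in HepaRG cultures: 48 h exposure, highest concentration 100 uM. CYP2C8 mRNA is quantified by TaqMan qRT-PCR.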

[14] = read-out: CYP2C9 (gene 1559); test: LTEA_HepaRG_CYP2C9: Life Technologies and Expression Analysis (LTEA) Assay for CYP2C9 using HepaRG (AID 2283484)
How it was run: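 Eight-point concentration-response (highest 100 uM, half-log dilutions) in HepaRG cells for 48 h; CYP2C9 expression by qRT-PCR normalized to ACTB, GAPDH, POLR2A. Bidirectional fit, DMSO baseline.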

[15] = read-out: CYP2E1 (gene 1571); test: LTEA_HepaRG_CYP2E1: Life Technologies and Expression Analysis (LTEA) Assay for CYP2E1 using HepaRG (AID 2283485)
How it was run: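 Readout is qRT-PCR of CYP2E1 mRNA, normalized to three housekeeping genes and fitted bidirectionally against 0.5% DMSO. HepaRG cells were dosed 48 h at eight concentrations, highest 100 uM with half-log dilutions.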

[16] = read-out: CYP4A11 (gene 1579); test: LTEA_HepaRG_CYP4A11: Life Technologies and Expression Analysis (LTEA) Assay for CYP4A11 using HepaRG (AID 2283486)
How it was run: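 Differentiated HepaRG cells, serum-free induction medium, exposed 48 h in duplicate to 8-point half-log series from 100 uM in 0.5% DMSO. CYP4A11 mRNA measured by qRT-PCR, normalized to ACTB, GAPDH, POLR2A; bidirectional fit versus DMSO.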

[17] = read-out: DNA damage-inducible transcript 3 (DDIT3), DDIT3 (gene 1649); test: LTEA_HepaRG_DDIT3: Life Technologies and Expression Analysis (LTEA) Assay for DNA damage-inducible transcript 3 (DDIT3) using HepaRG (AID 2283488)
How it was run: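 Cells are human HepaRG liver cells treated for 48 h with eight half-log concentrations up to 100 uM in 0.5% DMSO. Transcript levels come from qRT-PCR normalized to three housekeeping genes, with activity fitted in both directions relative to vehicle.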

[18] = read-out: Pro-epidermal growth factor (Homo sapiens) (UniProt P01133); test: LTEA_HepaRG_EGF: Life Technologies and Expression Analysis (LTEA) Assay for Epidermal growth factor (EGF) using HepaRG (AID 2283489)
How it was run: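 Differentiated human HepaRG cells, plated 48 h then switched to serum-free induction medium, were exposed for 48 h to test chemicals (8-point half-log series, top 100 uM, 0.5% DMSO). EGF mRNA was quantified by qRT-PCR, normalized to ACTB, GAPDH, POLR2A.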

[19] = read-out: Cytochrome P450 3A4 (Homo sapiens) (UniProt P08684); test: LTEA_HepaRG_CYP3A4: Life Technologies and Expression Analysis (LTEA) Assay for CYP3A4 using HepaRG (AID 2283487)
How it was run: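 In a human hepatic line (HepaRG), duplicate wells were treated 48 h with up to 100 uM chemical in half-log dilutions. Endpoint: CYP3A4 mRNA induction or loss relative to 0.5% DMSO vehicle, by qRT-PCR.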

[20] = read-out: Apoptosis regulator Bcl-2 (Homo sapiens) (UniProt P10415); test: LTEA_HepaRG_BCL2: Life Technologies and Expression Analysis (LTEA) Assay for Bcl-2 gene using HepaRG (AID 2283475)
How it was run: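 Plated human HepaRG cells are exposed to test chemicals for 48 h across eight concentrations from 100 uM downward in half-log steps (0.5% DMSO). BCL2 expression is then measured by qRT-PCR with housekeeping normalisation and fitted bidirectionally against vehicle.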

Measured: AC50

Cytochrome P450 2C19 (Homo sapiens), sequence (P33261 whole entry, looked up): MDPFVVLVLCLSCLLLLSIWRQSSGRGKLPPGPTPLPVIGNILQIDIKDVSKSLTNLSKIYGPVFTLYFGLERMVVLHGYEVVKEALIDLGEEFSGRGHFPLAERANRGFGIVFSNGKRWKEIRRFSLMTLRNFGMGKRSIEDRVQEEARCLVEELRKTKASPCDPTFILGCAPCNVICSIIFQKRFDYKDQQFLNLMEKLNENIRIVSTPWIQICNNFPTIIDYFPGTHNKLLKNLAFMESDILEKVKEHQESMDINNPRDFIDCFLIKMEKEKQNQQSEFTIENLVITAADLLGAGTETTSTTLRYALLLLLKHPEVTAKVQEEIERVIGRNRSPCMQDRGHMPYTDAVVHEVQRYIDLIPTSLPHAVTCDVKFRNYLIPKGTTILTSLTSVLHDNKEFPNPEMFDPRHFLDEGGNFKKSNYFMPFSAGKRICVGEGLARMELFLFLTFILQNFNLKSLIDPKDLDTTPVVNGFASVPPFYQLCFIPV
Caspase-3 (Homo sapiens), sequence (P42574 whole entry, looked up): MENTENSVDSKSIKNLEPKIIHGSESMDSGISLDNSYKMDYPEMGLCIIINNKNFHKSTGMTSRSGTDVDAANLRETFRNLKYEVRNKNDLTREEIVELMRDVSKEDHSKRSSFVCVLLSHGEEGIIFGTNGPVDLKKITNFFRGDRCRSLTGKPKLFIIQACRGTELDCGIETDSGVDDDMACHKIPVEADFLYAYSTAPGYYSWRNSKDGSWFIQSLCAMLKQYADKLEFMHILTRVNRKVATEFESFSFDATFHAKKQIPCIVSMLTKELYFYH
Cytochrome P450 3A4 (Homo sapiens), sequence (P08684 whole entry, looked up): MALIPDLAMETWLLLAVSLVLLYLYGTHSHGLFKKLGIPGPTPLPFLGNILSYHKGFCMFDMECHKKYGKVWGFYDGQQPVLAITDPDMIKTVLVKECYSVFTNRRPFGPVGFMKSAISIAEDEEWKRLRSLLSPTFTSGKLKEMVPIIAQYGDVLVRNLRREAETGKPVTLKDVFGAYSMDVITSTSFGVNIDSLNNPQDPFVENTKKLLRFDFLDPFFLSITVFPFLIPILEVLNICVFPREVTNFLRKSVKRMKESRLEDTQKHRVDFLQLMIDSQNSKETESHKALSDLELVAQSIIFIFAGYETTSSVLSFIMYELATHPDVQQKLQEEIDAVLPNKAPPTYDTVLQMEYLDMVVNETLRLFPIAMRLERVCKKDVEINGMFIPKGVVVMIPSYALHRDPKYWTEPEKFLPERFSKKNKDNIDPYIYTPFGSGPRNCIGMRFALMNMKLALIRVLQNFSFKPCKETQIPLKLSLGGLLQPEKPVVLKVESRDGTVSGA
Apoptosis regulator Bcl-2 (Homo sapiens), sequence (P10415 whole entry, looked up): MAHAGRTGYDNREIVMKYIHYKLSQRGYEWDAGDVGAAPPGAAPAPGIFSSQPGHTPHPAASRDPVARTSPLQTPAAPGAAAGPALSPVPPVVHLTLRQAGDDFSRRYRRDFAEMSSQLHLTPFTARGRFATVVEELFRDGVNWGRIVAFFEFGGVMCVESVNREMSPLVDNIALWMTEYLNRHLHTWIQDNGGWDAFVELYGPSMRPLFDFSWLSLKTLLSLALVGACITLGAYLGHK

CC(C)=CC1C(C(=O)OCc2coc(Cc3ccccc3)c2)C1(C)C (stereo unspecified)
active: [11] 20.1 µM | [12] 15.5 µM | [15] 39.1 µM | [16] 50 µM
not listed: [19] | [20]
inactive: all other assays above

CC(C)NC(=O)N1CC(=O)N(c2cc(Cl)cc(Cl)c2)C1=O
active: [3] 13.2 µM | [5] 22.7 µM | [9] 8.18 µM | [11] 3.63 µM | [15] 13.2 µM | [19] 2.97 µM | [18] 12.8 µM
not listed: [16] | [20]
inactive: all other assays above

CCOC(=O)C(C)OC(=O)c1cc(Oc2ccc(C(F)(F)F)cc2Cl)ccc1[N+](=O)[O-] (stereo unspecified)
active: [3] 50 µM | [11] 11.5 µM | [12] 12.9 µM | [15] 36.6 µM | [16] 0.598 µM | [19] 4.78 µM
not listed: [13]
inactive: all other assays above

CSC(=O)c1c(C(F)F)nc(C(F)(F)F)c(C(=O)SC)c1CC(C)C
active: [3] 49.8 µM | [11] 11.8 µM | [12] 12.2 µM | [13] 11.5 µM | [14] 87 µM | [15] 53.7 µM | [16] 87.3 µM | [19] 2.51 µM
not listed: [20]
inactive: all other assays above

CCOc1nc(F)cc2nc(S(=O)(=O)Nc3c(Cl)cccc3Cl)nn12
active: [2] 41.3 µM | [3] 25.3 µM | [11] 13.2 µM | [15] 20.3 µM | [19] 1.85 µM
not listed: [13] | [20]
inactive: all other assays above

Clc1cccc(C(Cl)(Cl)Cl)n1
active: [11] 2.9 µM
not listed: [20]
inactive: all other assays above
